Experiment [1] can be described thus: A CellTox Green Cytotoxicity Assay to monitor cytotoxicity in HEK293 cells - 40 hour (AID 1224871). Note: nearly all actives have a fitted effect of over 45% in size. In a few lines:
(§1)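 Real-time, in one plate: 600 HEK293 cells/well with dead-cell DNA dye, pinned compound after 5 h, 37 C incubation over 40 h; viable cells give no appreciable fluorescence.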

A short description of experiment [2]: qHTS RealTime-Glo MT Cell Viability Assay in HEK293 cells - 16 hour (AID 1224872). Note: nearly all actives have a fitted effect of over 50% in size. Note: potency is the fitted concentration of half-maximal effect. In short, it runs like this:
(§2)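 Assay medium contained NanoLuc luciferase plus cell-permeant prosubstrate, added with HEK293 cells at 600 cells/well. After 5 h at 37 C/5% CO2 compounds were added; plates stayed at 37 C for 40 h with serial luminescence reads.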

The nature of experiment [3]: qHTS RealTime-Glo MT Cell Viability Assay in HepG2 cells - 8 hour (AID 1224873). Note: nearly all actives have a fitted effect of over 55% in size. In a few lines: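 Real-time viability: cells seeded at 600 per well together with NanoLuc and cell-permeant prosubstrate, compounds added after 5 h incubation. Luminescence tracked at 0, 8, 16, 24, 32 and 40 h of exposure.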
A short description of experiment [4]: qHTS RealTime-Glo MT Cell Viability Assay in HEK293 cells - 40 hour (AID 1224874). Note: nearly all actives have a fitted effect of over 50% in size. Note: potency is the fitted concentration of half-maximal effect. To be noted: RealTime-Glo luminescence; max response: stronger effect = lower value. In a few lines: (§3)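 Kinetic, non-lysing viability readout. Seed HEK293 (600/well) with reagent, incubate 5 h at 37 C/5% CO2, pin 23 nL compound in DMSO, incubate at 37 C, read luminescence at 0, 8, 16, 24, 32, 40 h.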

A short description of experiment [5]: A CellTox Green Cytotoxicity Assay to monitor cytotoxicity in HEK293 cells - 24 hour (AID 1224875). Note: series mostly up to about 77 µM; nearly all actives have a fitted effect of over 45% in size. In a few lines:
as §1

Experiment [6] can be described thus: A CellTox Green Cytotoxicity Assay to monitor cytotoxicity in HepG2 cells - 16 hour (AID 1224876). Note: nearly all actives have a fitted effect of over 45% in size. In short, it runs like this:
(§4)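 Cytotoxicity was tracked as dead-cell DNA fluorescence in HepG2 cells treated with test compounds at 37 C; each time-point value comes from one kinetic series spanning 0, 8, 16, 24, 32 and 40 h.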

Experiment [7] is described as follows: qHTS RealTime-Glo MT Cell Viability Assay in HepG2 cells - 32 hour (AID 1224877). Note: nearly all actives have a fitted effect of over 55% in size. In short, it runs like this:
(§5)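 qHTS, HepG2, 600 cells/well, RealTime-Glo (NanoLuc + prosubstrate) added with cells; 5 h preincubation; DMSO compound addition; 37 C; luminescence at 0/8/16/24/32/40 h.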

A short description of experiment [8]: A CellTox Green Cytotoxicity Assay to monitor cytotoxicity in HepG2 cells - 24 hour (AID 1224878). Note: nearly all actives have a fitted effect of over 45% in size. In short, it runs like this:
as §4

Experiment [9] is described as follows: A CellTox Green Cytotoxicity Assay to monitor cytotoxicity in HepG2 cells - 40 hour (AID 1224879). Note: nearly all actives have a fitted effect of over 40% in size. In a few lines: as §4
Experiment [10] is described as follows: qHTS RealTime-Glo MT Cell Viability Assay in HEK293 cells - 0 hour (AID 1224880). In short, it runs like this:
as §3

Experiment [11] can be described thus: A CellTox Green Cytotoxicity Assay to monitor cytotoxicity in HEK293 cells - 32 hour (AID 1224881). Note: nearly all actives have a fitted effect of over 40% in size. In a few lines: as §1
Experiment [12] in a line: A CellTox Green Cytotoxicity Assay to monitor cytotoxicity in HepG2 cells - 0 hour (AID 1224882). Note: nearly all actives have a fitted effect of over 35% in size. In a few lines: as §4
Experiment [13] in a line: A CellTox Green Cytotoxicity Assay to monitor cytotoxicity in HepG2 cells - 32 hour (AID 1224883). Note: nearly all actives have a fitted effect of over 50% in size. In short, it runs like this: as §4
Experiment [14] can be described thus: A CellTox Green Cytotoxicity Assay to monitor cytotoxicity in HEK293 cells - 8 hour (AID 1224884). Note: nearly all actives have a fitted effect of over 35% in size. In a few lines: as §1
A short description of experiment [15]: qHTS RealTime-Glo MT Cell Viability Assay in HepG2 cells - 16 hour (AID 1224885). Note: nearly all actives have a fitted effect of over 50% in size. In short, it runs like this: as §5
Experiment [16] in a line: qHTS RealTime-Glo MT Cell Viability Assay in HEK293 cells - 24 hour (AID 1224886). Note: nearly all actives have a fitted effect of over 50% in size. Note: potency is the fitted concentration of half-maximal effect. In a few lines:
as §2

Experiment [17] in a line: qHTS RealTime-Glo MT Cell Viability Assay in HEK293 cells - 8 hour (AID 1224887). In short, it runs like this:
as §3

Experiment [18] in a line: A CellTox Green Cytotoxicity Assay to monitor cytotoxicity in HEK293 cells - 16 hour (AID 1224888). Note: nearly all actives have a fitted effect of over 35% in size. In a few lines: as §1
Experiment [19] in a line: qHTS RealTime-Glo MT Cell Viability Assay in HepG2 cells - 0 hour (AID 1224889). Note: nearly all actives have a fitted effect of over 50% in size. In a few lines:
as §5

Experiment [20] in a line: A CellTox Green Cytotoxicity Assay to monitor cytotoxicity in HepG2 cells - 8 hour (AID 1224890). Note: nearly all actives have a fitted effect of over 45% in size. In short, it runs like this: as §4

SMILES strings stand for the structures. Where “and” joins values, the source holds several entries; their conditions need not be identical. Equal entries are not always repeated. Records with an inconclusive call do not appear. More than one record can exist for a structure, and the calls need not agree. Calls of active or inactive are those of the source. Calls come from the whole dose curve; as a rule, active = well fitted curve in the direction sought with a large enough effect in the repeat runs; inconclusive = weak or mixed curves; inactive = no such curve, though single readings can be large; an effect the other way counts as inactive or inconclusive.
% is set by controls: 0 for no effect and ±100 for the full control effect.

On to `COc1ccccc1[N+](=O)[O-]`, for which the Potency result in [1], in experiment [2], in experiment [3], in [5], in experiment [6] and in [7] was “inactive” each time. Besides, the Potency result in [8], in [9], in [10], in [11], in experiment [12] and in [13] was “inactive” throughout. In addition, the Potency entry in [14], in experiment [15], in [16], in experiment [17], in experiment [18] and in experiment [19] was “inactive” in each case. In experiment [20], the Potency entry was “inactive”. For the same molecule, the max response in experiment [4] is 3.8% (inactive) and 3.66% (inactive).
For the molecule `CC/C(C)=N/O`, the Potency result in experiment [1], in experiment [2], in experiment [3], in experiment [5], in experiment [6] and in experiment [7] was “inactive” throughout. Further, the Potency entry in experiment [8], in [9], in experiment [10], in [11], in experiment [12] and in experiment [13] was “inactive” in each case. The Potency result in [14], in experiment [15], in experiment [16], in experiment [17], in [18] and in experiment [19] was “inactive” each time. Also, the Potency result in experiment [20] was “inactive”. In addition, in experiment [4], the max response was 0.953% (inactive) and 3.11% (inactive).
For the molecule `NC(=O)c1ncn([C@@H]2O[C@H](CO)[C@@H](O)[C@H]2O)n1`, the Potency entry in experiment [1], in [2], in experiment [3], in experiment [5], in experiment [6] and in [7] was “inactive” each time. Moreover, the Potency result in [8], in experiment [9], in experiment [10], in experiment [11], in experiment [12] and in experiment [13] was “inactive” each time. Also, the Potency entry in [14], in [15], in experiment [16], in [17], in [18] and in [19] was “inactive” in each case. For the same molecule, the Potency result in [20] is “inactive”. For the same molecule, in [4], the max response is 2.04% (inactive).
`O=C(O)C1=NN(c2ccc(S(=O)(=O)O)cc2)C(=O)C1`: the Potency entry in [1], in [2], in experiment [3], in experiment [5], in [6] and in [7] was “inactive” each time. The Potency result in [8], in [9], in experiment [10], in experiment [11], in experiment [12] and in experiment [13] was “inactive” throughout. Besides, the Potency entry in experiment [14], in experiment [15], in [16], in experiment [17], in experiment [18] and in experiment [19] was “inactive” each time. Also, the Potency entry in experiment [20] was “inactive”. Besides, the max response in experiment [4] was 6.57% (inactive) and 2.54% (inactive).
`CN=C(NC#N)NCCSCc1nc[nH]c1C`: the Potency result in experiment [1], in experiment [2], in [3], in [5], in experiment [6] and in [7] was “inactive” throughout. Moreover, the Potency result in experiment [8], in [9], in experiment [10], in experiment [11], in [12] and in experiment [13] was “inactive” throughout. Also, the Potency entry in experiment [14], in [15], in [16], in experiment [17], in [18] and in [19] was “inactive” each time. Further, the Potency result in experiment [20] was “inactive”. Further, in [4], the max response is 4.13% (inactive) and 1.71% (inactive).
As for `CCn1cc(C(=O)O)c(=O)c2cc3c(cc21)OCO3`, the Potency entry in experiment [1], in experiment [2], in [3], in experiment [5], in [6] and in experiment [7] was “inactive” throughout. Further, the Potency result in [8], in [9], in experiment [10], in experiment [11], in experiment [12] and in [13] was “inactive” each time. Also, the Potency entry in experiment [14], in experiment [15], in experiment [16], in experiment [17], in [18] and in experiment [19] was “inactive” throughout. For the same molecule, in [20], the Potency result is “inactive”. Moreover, the max response in [4] was 10.2% (inactive) and 3.68% (inactive).
In the case of `COc1c2ccoc2cc2oc(=O)ccc12`, the Potency result in experiment [1], in experiment [2], in experiment [3], in experiment [5], in experiment [6] and in experiment [7] was “inactive” throughout. Also, the Potency result in [8], in [9], in experiment [10], in experiment [11], in [12] and in experiment [13] was “inactive” throughout. For the same molecule, the Potency entry in [14], in [15], in [16], in experiment [17], in experiment [18] and in experiment [19] was “inactive” throughout. In addition, the Potency result in [20] is “inactive”. For the same molecule, the max response in experiment [4] was -25.5% (inactive) and -38.4% (inactive).
Take `O=C(O)Cc1c[nH]c2ccccc12`: the Potency entry in experiment [1], in [2], in [3], in experiment [5], in experiment [6] and in experiment [7] was “inactive” in each case. Moreover, the Potency result in experiment [8], in [9], in [10], in experiment [11], in [12] and in experiment [13] was “inactive” each time. The Potency result in experiment [14], in experiment [15], in experiment [16], in [17], in experiment [18] and in experiment [19] was “inactive” each time. Further, the Potency entry in experiment [20] is “inactive”. Besides, in [4], the max response was 12.4% (inactive) and 16.9% (inactive).
With `Cc1cccc(C)c1[N+](=O)[O-]`, the Potency entry in experiment [1], in [2], in experiment [3], in experiment [5], in experiment [6] and in [7] was “inactive” each time. In addition, the Potency entry in experiment [8], in experiment [9], in [10], in [11], in experiment [12] and in experiment [13] was “inactive” in each case. The Potency entry in experiment [14], in experiment [15], in experiment [16], in experiment [17], in experiment [18] and in experiment [19] was “inactive” throughout. Moreover, the Potency entry in experiment [20] was “inactive”. In addition, in experiment [4], the max response was -0.329% (inactive).
Turning to `C[Si](C)(C)N[Si](C)(C)C`, the Potency entry in [1], in experiment [2], in [3], in experiment [5], in experiment [6] and in [7] was “inactive” in each case. Also, the Potency result in [8], in experiment [9], in [10], in experiment [11], in experiment [12] and in experiment [13] was “inactive” throughout. Further, the Potency entry in experiment [14], in experiment [15], in experiment [16], in experiment [17], in [18] and in experiment [19] was “inactive” throughout. Also, in [20], the Potency result is “inactive”. Besides, the max response in experiment [4] is 2.88% (inactive) and 0.469% (inactive).
For the molecule `COc1cc(NC(=O)CC(C)=O)c(OC)cc1Cl`, the Potency entry in experiment [1], in [3], in experiment [5], in experiment [6], in [7] and in experiment [8] was “inactive” throughout. The Potency result in [9], in [10], in experiment [11], in experiment [12], in experiment [13] and in experiment [14] was “inactive” throughout. The Potency entry in experiment [15], in [17], in experiment [18], in experiment [19] and in [20] was “inactive” in each case. The Potency entry was “inactive and 21.9 µM (active)” in [2]; 12.3 µM (active) in experiment [4]; “inactive and 21.9 µM (active)” in experiment [16]. Moreover, the max response in experiment [4] is -13.4% (inactive).
With `O=Cc1ccc(CO)o1`, the Potency entry in experiment [1], in experiment [2], in [3], in experiment [5], in experiment [6] and in experiment [7] was “inactive” throughout. Also, the Potency result in experiment [8], in experiment [9], in experiment [10], in [11], in [12] and in experiment [13] was “inactive” throughout. Further, the Potency entry in experiment [14], in experiment [15], in experiment [16], in experiment [17], in experiment [18] and in experiment [19] was “inactive” in each case. Further, in experiment [20], the Potency entry is “inactive”. The max response in [4] is -0.203% (inactive) and -12.4% (inactive).

Values taken from PubChem BioAssay (Tox21).
